From PubChem BioAssay
Rows were chosen to be rich in hits. Some 4.3% of all compounds tested hit in one or more screens of this group.
NALP1 yeast inh = inhibitors of NALP1 inflammasome in yeast. S. cerevisiae NALP1/ASC/caspase-1 growth, X-gal OD620, 72 h. inhibition, % at 10 µM. hit rate 0.61% among 280,000; in the data active = inhibition mostly above about 24%, no sharp cut-off; inactive = mostly below about 32%
dFosB act-1 = mouse delta FosB homodimer activation; hit rate 0.99% among 340,000; activation, % at 25 µM; purified delta FosB, TAMRA-CDK5 oligo fluorescence polarization; percent of positive-control signal above neutral wells; AID 493131;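 active = mean activation above about 17%, with every replicate also reaching it, limit read from the data, passing the limit was not always enough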
GRIN3A LBD mod = modulators (binders) of human NR3A ligand-binding domain; NR3A LBD differential scanning fluorimetry, Tm shift; 0% = protein alone, 100% = glycine-bound protein; Tm shift relative to glycine control, % at 25 µM; hit rate 2.5% among 340,000; AID 1259313;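 active = melting temperature shift of at least 10% of the positive control shift, at one fixed dose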
CR mimetic SO = lowers age-related superoxide in aged yeast cells | hit rate 0.18% among 330,000 | S. cerevisiae aged cells, superoxide DHE fluorescence; active compounds read low | superoxide response (% of plate mean), % at 10 µM;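 active = superoxide response under a set limit, about three screen SD below normal, cut at about 65% in these data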;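 note: yeast aged for seven days with compound at 30 °C before DHE staining; 100% = average MFI of all compound-treated wells on the plate with controls excluded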
UBC13 polyUb = blocks human UBC13 polyubiquitin chain formation; AID 485273; P61088; hit rate 0.47% among 330,000; TR-FRET; inhibition, % at 20 µM; in the data active = inhibition above about 45%, passing the limit was not always enough
Target sequence (P61088 whole entry, looked up): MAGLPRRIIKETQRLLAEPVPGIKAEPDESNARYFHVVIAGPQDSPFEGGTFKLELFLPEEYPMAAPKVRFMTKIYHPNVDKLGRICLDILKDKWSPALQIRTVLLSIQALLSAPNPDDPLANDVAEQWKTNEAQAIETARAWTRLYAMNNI
Superoxide pick = confirmation of caloric restriction mimetics inhibiting yeast age-related superoxide; hit rate 1% among 850; shares compounds with CR mimetic SO; superoxide response (% of plate), % at 10 µM; S. cerevisiae aging, superoxide DHE fluorescence; active compounds read low;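 active = superoxide signal below 65% of the plate average of sample wells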;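 note: cells aged with compound for 7 days at 30 degrees C before staining; 100% equals mean DHE fluorescence of all compound wells on the plate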
DHE fluor count = compound alters DHE oxidation or fluorescence in yeast; fluorescence response, % at 10 µM; S. cerevisiae BY4741, flow cytometry; active compounds read low; 850 tested, under 10 active; shares compounds with CR mimetic SO;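 active = fluorescence response below 15%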;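 note: percent of the mean fluorescence averaged over all compound wells on the plate; lower means stronger quenching of DHE signal or ROS scavenging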
Casp3 UBC13 ctr = caspase-3 inhibition (UBC13 counter-screen) | hit rate 4% among 1,400 | Recombinant caspase-3, Caspase-Glo 3/7 luminescence, 60 min | inhibition, % at 20 µM | AID 488856 | shares compounds with UBC13 polyUb;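 active = mean inhibition across replicates above about 26%, limit read from the data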;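 note: plate controls were DMSO with caspase-3 for no effect and DMSO wells lacking enzyme for full effect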
Target sequence (P42574 whole entry, looked up): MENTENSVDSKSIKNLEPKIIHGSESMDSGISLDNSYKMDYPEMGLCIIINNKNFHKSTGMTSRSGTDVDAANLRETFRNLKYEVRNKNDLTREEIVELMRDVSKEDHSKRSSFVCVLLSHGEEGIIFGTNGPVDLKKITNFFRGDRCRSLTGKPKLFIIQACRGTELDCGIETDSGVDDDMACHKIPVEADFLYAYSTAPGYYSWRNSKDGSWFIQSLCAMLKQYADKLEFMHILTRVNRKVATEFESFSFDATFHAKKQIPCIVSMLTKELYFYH
UBC13 confirm = human UBC13 polyubiquitin inhibition, confirmed; UBC13 polyubiquitination, TR-FRET, biochemical; hit rate 68% among 1,400; shares compounds with UBC13 polyUb; inhibition, % at 10 µM; AID 488859; in the data active = inhibition above about 45%
dFosB act-2 = enhances mouse delta FosB homodimer binding to DNA | shares compounds with dFosB act-1 | purified delta FosB, TAMRA-CDK5 oligo fluorescence polarization; normalised: neutral wells 0, positive control 100 | activation, % at 24.9 µM | 2,400 tested, under 10 active | AID 588690;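 active = highest replicate activation at or above 34% and every replicate reaching that threshold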;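 note: higher polarization means more probe DNA bound by delta FosB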
* hit, by the source's call; x = no result given.

SMILES	NALP1 yeast inh	dFosB act-1	GRIN3A LBD mod	CR mimetic SO	UBC13 polyUb	Superoxide pick	DHE fluor count	others
O=C(Nc1ccsc1C(=O)O)c1ccccc1Cl	-12.6	0.0	2.1	80.9	6.4	x	x
CSc1ncc(Cl)c(C(=O)Nc2ccc(C)c(C)c2)n1	8.4	-4.6	1.7	65.3*	-12.9	98.9	113.8
CCCNC(=O)c1ccc2c(=O)c(O)c(-c3ccc(Cl)c([N+](=O)[O-])c3)[nH]c2c1	-20.8	0.1	-6.0	63.6*	-31.6	79.9	95.9
O=C(O)c1cccc(NC(=O)c2cn(-c3ccccc3)nc2-c2ccncc2)c1	10.2	-4.2	0.1	114.9	3.1	x	x
CC1(C)CC(=O)c2c(-c3cccs3)n[nH]c2C1	45.2	-15.4	-1.0	63.8*	10.6	105.2	95.3
CCC(C)(C)c1ccc(OCCCC[n+]2ccc(C)cc2)c(C(C)(C)CC)c1	6.2	x	-4.1	61.2*	69.0*	100.1	96.1	Casp3 UBC13 ctr=-1.7;UBC13 confirm=99.4*
CCOC(=O)c1cnc(SCCc2ccccc2)nc1N	27.5	-2.3	2.0	104.2	-6.0	x	x
CC1Oc2ccccc2N(CC(=O)c2ccccc2)C1=O (configuration not stated)	-0.9	-2.8	-1.3	59.6*	-1.2	110.8	92.8
C=CCn1c(SCC(=O)Nc2cc(NC(C)=O)ccc2OC)nnc1-c1cccnc1	11.9	0.2	-0.2	105.0	3.0	93.9	94.1
CC(NC(=O)C(=O)c1cn(CC(=O)N2CCOCC2)c2ccccc12)c1ccccc1 (configuration not stated)	-4.5	-7.4	-0.7	93.3	-7.5	x	x
O=c1c2sc(-c3ccccc3)cc2nc2n1CCC2	-91.4	-31.6	1.4	47.6*	0.2	82.9	106.5
CN(C(=O)Nc1cccc(C(F)(F)F)c1)C1CCCCC1	-1.7	5.0	0.5	53.8*	-1.3	91.1	102.9
O=[N+]([O-])c1cc(Br)c(Nc2ccccc2)c([N+](=O)[O-])c1	22.3	0.4	3.0	53.2*	-4.1	84.5	100.3
CC[C@]12c3[nH]c4ccc(OC)cc4c3CCN1C(=O)C(CC(=O)NCCCOC)C[C@@H]2C(=O)N1CCN(C(=O)c2ccco2)CC1 (some centres not stated)	x	-3.5	0.8	106.5	x	x	x
CCSc1nnc(C)c(=O)n1COC(=O)c1ccc(S(=O)(=O)N2CCCC2)cc1	-2.0	-8.1	1.5	51.5*	-10.5	104.5	101.7
Cc1ccc(NC(=O)COc2ccc(S(=O)(=O)N3CCOCC3)cc2)cc1	18.8	-4.4	-2.2	97.7	4.2	x	x
Cc1ccc(NC(=O)CN2C(=O)NC(Cc3c[nH]c4ccccc34)C2=O)cc1 (configuration not stated)	x	-4.4	-1.3	105.0	-9.7	x	x
COc1ccccc1/C=C/C=N/NC(=O)c1ccc2nc[nH]c2c1	-8.1	x	x	101.7	-23.4	x	x
C=CCOc1ccccc1CN1CCC(Oc2ccc(C(=O)N3CCCC3)cc2)CC1	9.9	2.7	-3.6	64.8*	9.9	116.8	111.2
COc1cc(NS(=O)(=O)c2ccc(NC(=S)NC(=O)c3sc4ccccc4c3Cl)cc2)nc(OC)n1	18.3	-3.0	-1.8	82.0	x	x	x
O=C(CN1C(=O)COc2ccccc21)NCCCN1CCN(c2ccccc2F)CC1	22.0	-6.0	-0.2	112.6	-3.5	x	x
COc1cccc(NC(=O)c2nc(SC)ncc2Cl)c1	-3.9	-1.0	-3.0	105.5	7.6	115.6	122.9
Clc1ccc(/C=C/c2nc(Cl)c(-c3ccc(Cl)cc3)c(Cl)n2)cc1	20.7	-2.6	-9.7	62.8*	-0.2	91.9	91.7
CCOC(=O)/C(=C\c1cccc(O)c1)c1nc2sc(C)c(C)c2c(=O)[nH]1	8.3	-5.2	-1.2	97.3	67.4*	x	x	Casp3 UBC13 ctr=-1.0;UBC13 confirm=65.5*
COc1ccc(-c2nc3c4c(ncn3n2)-c2ccccc2CC42CCCC2)cc1	42.5	-4.8	-2.2	63.9*	-3.0	106.8	99.4
SMILES	NALP1 yeast inh	dFosB act-1	GRIN3A LBD mod	CR mimetic SO	UBC13 polyUb	Superoxide pick	DHE fluor count	others
Cc1ccc(Nc2nc(NCc3ccco3)c3ccccc3n2)cc1	-4.5	57.7*	0.8	95.7	51.1*	x	x	Casp3 UBC13 ctr=8.2;UBC13 confirm=93.3*
C#CCOCCOCCOCCNc1nc(N2CCN(C(=O)CCCCCCCCCCNC(=O)[C@@H](CCC(=O)O)n3cc(CCCCCN)nn3)CC2)nc(N2CCN(C(=O)CCCCCCCCCCNC(=O)[C@H](CO)n3cc(CCCSC)nn3)CC2)n1	x	-1.3	-6.2	106.2	84.4*	x	x	Casp3 UBC13 ctr=-1.6;UBC13 confirm=40.2
COc1ccc(-c2nnn(Cc3ccccc3)n2)cc1	7.6	-7.0	0.5	93.8	1.3	x	x
N#Cc1ccc(Nc2ccccc2)c(N)c1	-4.4	-2.3	-6.9	60.8*	6.2	93.3	107.1
O=C(Nc1ccc2nc3ccccc3nc2c1)c1ccc(Br)cc1	26.5	31.9*	-0.2	98.6	-1.8	92.6	112.8	dFosB act-2=-2.4
C[C@H]1COC(=O)[C@@H](Cc2ccc(F)cc2)C/C=C\C[C@H](CC(=O)N(CCO)Cc2ccccc2)C(=O)N1	x	-8.9	-1.3	90.7	5.7	x	x
COc1ccc(S(=O)(=O)N2CCN3CCCC3C2)cc1 (configuration not stated)	9.3	1.7	-1.4	86.3	-7.7	x	x
COc1ccc(CNC(=O)[C@@H]2CC=C[C@@H]3CCN(C4CCCCC4)C(=O)[C@@H]32)cc1	x	-1.1	-0.3	90.4	1.9	x	x
CCc1nc(NC(C)(C)C)c2cnn(-c3ccccc3)c2n1	13.6	-9.1	-10.2	94.6	5.6	100.7	96.6
C[C@]12CCC3C(CC[C@H]4CCCC[C@]34C)C1CC[C@@]2(O)CNCCO (some centres not stated)	9.2	2.3	1.4	110.6	63.5*	90.7	95.0	Casp3 UBC13 ctr=-1.5;UBC13 confirm=33.3
CN1CCN(CCCN2c3ccccc3Sc3ccc(C(F)(F)F)cc32)CC1	36.5	7.1	-4.1	89.8	90.4*	x	x	Casp3 UBC13 ctr=0.7;UBC13 confirm=97.9*
O=C(/C=C/c1ccco1)Nc1ccc2c(c1)OCO2	36.7	-6.3	-1.2	97.8	-20.9	x	x
O=C(CSc1ccc(-c2nc3ccccc3[nH]2)cn1)Nc1ccc(S(=O)(=O)N2CCCC2)cc1	16.4	-0.5	28.5*	64.5*	0.9	119.1	108.7
